Whole data set: some 13,000 compounds, median “IFI” near 4, cut for the highest 2% near 17. For the sample, the highest values were picked, then their nearest neighbours and some compounds at random.
assay: GSK_TCMDC: Inhibition Frequency Index (IFI). The number of non-kinase HTS assays where a compound showed > 50 % inhibition, expressed as a percentage of the number of such assays in which the compound was tested; format: functional

SMILES	IFI [%]
O=S(=O)(NCCN1CCCC1)c1ccc(-c2cccc(CNCc3ccsc3)c2)s1	6.9
COc1cccc(CCc2ccc(O)c3c2C[C@H]2C[C@H]4[C@H](N(C)C)C(O)=C(C(N)=O)C(=O)[C@@]4(O)C(O)=C2C3=O)c1	8.41
CN(C)c1ccc(NC2=NC(N)=NC(C)(C)N2)cc1	1.82
CC(C)c1ccc(CN2CCC(NC(=O)c3ccc(-c4cccc(Cl)c4)s3)CC2)cc1	12.1
Cc1cc(N[C@@H](Cc2ccccc2)C(=O)NC2CCCC2)nc(NCC2CCCCC2)n1	26.2
O=C(Nc1ccc(C(F)(F)F)cc1)Nc1cccc([N+](=O)[O-])c1	19.1
Cc1ccc(NC(=O)Nc2cccc(Cl)c2)cc1-c1ccc(C(=O)Nc2ccncc2)cc1	25.4
O=C(Nc1ccccc1)N(Cc1ccc(-c2ccc(CNC3CCCC3)cc2)cc1)C1CCN(Cc2ccccc2)CC1	4.9
COc1ccc(Cc2cccc(C(C(=O)NCc3cc(Cl)cc(Cl)c3)N3CCN(C)CC3)c2)cc1 (stereo not drawn)	7.75
O=C(Nc1ccc(Oc2ccc(OC(F)(F)F)cc2)cc1)c1ccco1	5.22
O=C(Nc1ccc2c(c1)CCNCC2)c1ccc(-c2ccc(Cl)cc2)cc1	9.66
NC(=O)c1cccc(C(=O)Nc2ccc(-c3cccc(-c4nc5cc(F)ccc5[nH]4)c3)cc2)c1	1.74
O=C(Nc1cccc(C(F)(F)F)c1)Nc1ccc2nonc2c1	22.5
CN1CCCC(CN2CCN(Cc3cccc(-c4cccc(-c5nc6ccccc6[nH]5)c4)c3)CC2)C1 (stereo not drawn)	7.04
Cc1cc(OCCCn2ccnc2)ccc1-c1csc(/N=C(\N)NCc2ccccc2)n1	5
CN(C)CC(O)COc1ccc(Nc2ncc([N+](=O)[O-])c(Nc3ccccc3O)n2)cc1 (stereo not drawn)	6.21
O=C(Cc1ccccc1)NC(c1ccco1)c1cc(Cl)c2cccnc2c1O (stereo not drawn)	8
CC1CC1C(=O)NC1CCN(CC2(c3ccccc3)CCCCC2)CC1 (stereo not drawn)	6.38
O=C(NC1CCN(Cc2cccc(C(F)(F)F)c2)CC1)c1ccc(-c2cccc(C(F)(F)F)c2)s1	12.7
NCCCOc1cnc(-c2ccccc2)c2nc(-c3nonc3N)n(CCc3ccccc3)c12	18.8
O=C(NCCc1ccccc1)N(Cc1ccc(-c2cccc(CN3CCNCC3)c2)cc1)C1CCN(Cc2ccccc2)CC1	6.67
COc1cccc2c(NN=Cc3cccc(F)c3)ccnc12	2.99
O=C(Nc1ccc(Br)cc1)c1cc(Br)ccc1NS(=O)(=O)c1cc(C(F)(F)F)cc(C(F)(F)F)c1	19.9
Cc1ccc(NC(=O)Nc2ccccc2F)cc1-c1ccc(C(=O)Nc2ccncc2)cc1	26.4
CN(CCCCN)Cc1ccc(-c2ccc(Cl)cc2)cc1	4.44

SMILES	IFI [%]
N#Cc1ccc(N2CCN(Cc3cccc(-c4cccc(-c5nc6cc(C(F)(F)F)ccc6[nH]5)c4)c3)CC2)nc1	1.92
Fc1ccc2[nH]cc(CCNCc3ccc(-c4cccc(-c5nc6ccccc6[nH]5)c4)cc3)c2c1	17.8
CCCCN(CCCC)/C(=N/c1cccc(Cl)c1Cl)Nc1ccc(C#N)cc1O	7.14
Cc1cc(-c2ccc3c(c2)CCN(CCCOc2ccc4c(c2)CCN4C(=O)/C=C/c2ccccc2Cl)CC3)no1	10.8
CCOC(=O)C(CO)NC(=O)c1ccc([N+](=O)[O-])o1 (stereo not drawn)	1.41
c1ccc2c(NCCCCCCCNc3ccnc4ccccc34)ccnc2c1	11.3
Nc1nccc2ccc(-c3cccc(O)c3)cc12	7.14
CC(C)(C)c1cc(Cl)cc(C(=O)Nc2cc([N+](=O)[O-])ccc2Cl)c1O	13.7
N=C(NCC1CC1c1ccccc1)c1cccc(C(=N)NCC2CC2c2ccccc2)n1 (stereo not drawn)	5.65
Cc1ccc2[nH]c(-c3cc(-c4ccc(CO)cc4)cnc3N)nc2c1	5.51
COc1ccc(CC2(c3ccc(F)cc3)N=C(N)N(CCCc3ccc4c(c3)OCO4)C2=O)cc1 (stereo not drawn)	6.45
CCCOc1ccc(CCCON2C(N)=NC(N)=NC2(C)C)cc1	6.29
CCOC(=O)c1nc(-c2cccnc2)[nH]c1NC(=S)NCc1ccccc1	3.15
CCn1cc(-c2nc(-c3cc(OC)cc(OC)c3)no2)c(=O)c2ccccc21	4.35
N=C(N)NN=Cc1ccccc1OCc1ccccc1Cl	6.72
CCCCCCOc1ccc(C(=O)NCCCC2CCCN(CCCCCNC(=O)C=Cc3ccc(Cl)c(Cl)c3)C2)cc1 (stereo not drawn)	6.87
CCCOc1ccc(CCNCCCCNCCc2ccc(OCCC)c3ccccc23)c2ccccc12	12.5
CC(C)(C)c1ccc(C(=O)Nc2ccc3nc4c(c(N)c3c2)CCCC4)cc1	4.9
NCCCN(Cc1ccc(Cl)c(Cl)c1)C(=O)Nc1ccc(Cl)c(Cl)c1	17.7
Nc1cc(/C=C/c2ccc([N+](=O)[O-])o2)nc2ccccc12	16.7
Cc1cccc(CNc2nc(C)cc(N[C@@H](Cc3ccccc3)C(=O)NC3CCCC3)n2)c1	27.3
CCC[C@@H]([C@@H](CC1CCCCC1)C(=O)N[C@H](C(=O)Nc1nccc(N)n1)C(C)(C)C)N(O)C=O	2.86
Oc1ccc(CCNc2nc(NCc3ccccc3Oc3ccc(C(F)(F)F)cc3)nc(N3CCNCC3)n2)cc1	20
c1ccc2c(NCCCCCCNc3ccnc4ccccc34)ccnc2c1	4.55
COc1ccc(C(c2ccc(N(C)C)cc2)c2ccc(N(C)C)cc2)cc1	18.2

SMILES	IFI [%]
CCc1c(C(=O)NC2CCC(N3CCC(c4ccccc4C)CC3)CC2)[nH]c2ccc(Br)cc12 (stereo not drawn)	15.8
Clc1ccc(/N=C(/NCCCCCCCN/C(=N\c2ccc(Cl)cc2)Nc2ccc(Cl)cc2)Nc2ccc(Cl)cc2)cc1	17.1
O=C(Cc1ccc(-c2ccccc2)cc1)N[C@H]1CCN(Cc2ccc(OCCCN3CCCCC3)cc2)C1	7.53
Cc1ccc(C(=O)Nc2ccc(Nc3ccnc4cc(-c5ccccn5)ccc34)cc2O)cc1	10.3
N=C1N=C(N)NC2(CCCCC2)N1OCCCOc1cccc2ccccc12	9.16
CC1(CCN2CCC(c3c[nH]c4cnccc34)CC2)CCCc2c(Br)cccc2C1=O (stereo not drawn)	8.51
N/C(=N\c1cccc(Cc2ccccc2)n1)NCc1ccccc1	21
CS(=O)(=O)c1ccc2[nH]c(-c3cc(-c4cccc(F)c4)cnc3N)nc2c1	6.45
COc1ccc(CNCCCCCCNCc2ccc(OC)c3ccccc23)c2ccccc12	8.21
O=C(/C=C/c1ccc(Cl)c(Cl)c1)NCC[C@@H]1C[C@H]1CCN1CCC(c2c[nH]c3ccccc23)CC1	12.3
Cc1cccc2nc(-c3cccc(-c4ccc(NC(=O)C(C)CN(C)C)cc4)c3)[nH]c12 (stereo not drawn)	5.45
CCN(CC)CCCN(CCCN(CC)CC)c1cc(C)nc(Nc2ccc3cc(Br)ccc3c2)n1	4.35
C[C@H]1CN(Cc2ccc(-c3cccc(CNC(=O)c4cccc(C(=O)c5ccc(Cl)c(Cl)c5)c4)c3)s2)CCN1	16.2
O=C(Nc1cccc([N+](=O)[O-])c1)Nc1cccc(C(F)(F)F)c1	12.4
CCCCOc1c(CCNCCCCNCCc2cc(F)c3ccccc3c2OCCCC)cc(F)c2ccccc12	19.6
Cc1ccc2nc(C)n(C3CCN(C(=O)Cc4ccc(F)c(F)c4)CC3)c2c1	0
CCOC(=O)c1ccc(-c2cnc(N)c(-c3nc4cccc(C)c4[nH]3)c2)cc1	0.69
Fc1ccc2[nH]c(-c3cccc(-c4ccc(CNCc5ccccc5)cc4)c3)nc2c1	8.57
Cc1cccc2nc(-c3ccc(-c4cccc(CNCc5ccccc5)c4)s3)[nH]c12	4.81
COc1ccc(-n2cc(C(=O)c3cc(Br)ccc3O)cc(C#N)c2=O)cc1Cl	14.8
Cc1ccc(CN2CCCN(Cc3cccc(NC(=O)c4cc5ccccc5s4)c3)CC2)cc1	10.2
COc1ccc(C(=O)CCC(=O)N(Cc2ccc(-c3ccc(CNCCc4ccccc4)cn3)cc2)C(C)CN(C)C)cc1F (stereo not drawn)	6.9
COc1cc(NCCCNCc2cn(Cc3cc(Br)cc(Br)c3)c3ccccc23)nc2ccccc12	17.4
COc1cccc(NC(=O)Nc2ccc(Nc3nc(C)cc(N4CCCC4)n3)cc2)c1	17.3
CN(C)Cc1cccc(-c2ccc(Nc3nccc(NCC(O)c4ccccc4)n3)cc2)c1 (stereo not drawn)	17.2

SMILES	IFI [%]
Cc1cc(N[C@@H](Cc2ccccc2)C(=O)NCCOc2ccccc2)nc(NCC2CCCCC2)n1	16.7
CCCCN(CCCC)CCCCNc1c2ccc(Cl)cc2nc2ccc(OC)cc12	6.87
O=[N+]([O-])c1ccc2nccnc2c1	1.44
COc1cc(NC(=O)Nc2ccc([N+](=O)[O-])cc2OC)c(OC)cc1Cl	1.83
O=C(Nc1ccc(SC(F)(F)F)cc1)Nc1ccc(Cl)c(Cl)c1	18.7
C[C@H](Cc1ccc(CCc2ccc(C[C@@H](C)NC[C@H](O)c3cccc(Cl)c3)cc2)cc1)NC[C@H](O)c1cccc(Cl)c1	21.6
CC(=O)Nc1ncc(C(=O)Nc2cccc(-c3cccc(-c4nc5cc(C(F)(F)F)ccc5[nH]4)c3)c2)s1	5.41
CCc1cc(COc2ccc(CNCCC(C)C)cc2I)c(OCc2ccccc2)c(COc2ccc(CNCCC(C)C)cc2I)c1	14.3
CN(C)CCC(O)C=C(c1ccc(Cl)cc1)c1ccc(Cl)cc1 (stereo not drawn)	4.69
Cc1nc(C)c(-c2ccc(Oc3ccc(Cl)cc3Cl)cc2)c(O)c1Br	1.52
O=C(Nc1ccc(Cl)cc1)N[C@H]1CCN(Cc2ccc(OCCCN3CCCCC3)cc2)C1	7.14
CCCCCCC1(C)N=C(N)N=C(N)C1c1ccc(Cl)c(Cl)c1 (stereo not drawn)	2.78
CN(C)CCN(Cc1ccc(-c2ccc(CNCCc3ccccc3)cc2)nc1)C(=O)CCC1CCCC1	8.33
COc1ccc(-c2nccc(NC(=N)NCc3ccccc3)n2)cc1	10.7
CN1CCN(S(=O)(=O)c2cccc(Nc3nccc(N(C)c4ccc5c(c4)nc(NC(=O)c4cccs4)n5C)n3)c2)CC1	2.26
CNCCCNCc1ccc(-c2ccc(F)c(Cl)c2)o1	2.78
Cc1cc(C)c2ncc(C(=O)O)c(O)c2c1	1.46
O=C(Nc1cc(F)cc(F)c1)N[C@H]1CCN(CCCCCNC(=O)C2CC2c2ccc(Cl)c(Cl)c2)C1 (stereo partly drawn)	13.6
COc1ccc(CNCc2ccc(-c3ccc(-c4nc5cccc(C)c5[nH]4)cc3)cc2)cc1	13.1
C[C@H](Cc1ccc(S(=O)(=O)c2ccc(C[C@@H](C)NC[C@H](O)c3cccc(Cl)c3)cc2)cc1)NC[C@H](O)c1cccc(Cl)c1	22.7
CCCCc1ccc2ncc(C(=O)OCC)c(O)c2c1	0.78
CCCNCc1ccc(-c2ccc(CN(CC3CCCO3)C(=O)C3CC(=O)c4ccccc43)cc2)nc1 (stereo not drawn)	1.41
CC(C)N1CCC(N(Cc2ccc(-c3ccc(C(F)(F)F)cc3)cc2)C(=O)Cn2c(CCc3cccc(F)c3F)nc(=O)c3cccnc32)CC1	16.1

From ChEMBL document CHEMBL1157539, “Thousands of chemical starting points for antimalarial lead identification” (Nature, 2010)
